KB-3-1 cytotox – qHTS assay for MDR1-selective chemotherapeutics: Primary screen using the parental adenocarcinoma cell KB-3-1 | AID 1347075, 2019 | actives 1.4% (n = 400,000) | KB-3-1 viability, CellTiter-Glo ATP luminescence, 72 h | Potency, µM (titrated, usually from 46.1 µM), most hits filed as cytotoxic; further: on the % scale 0 is the no-effect control and ±100 the full control effect; nearly all actives have a fitted effect of over 60% in size
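KB-3-1 cells, DMEM (no phenol red) + 10% FBS; compound by pin transfer, 72 h, 37 °C. Readout: CellTiter-Glo luminescence after 10 min. Data normalized, curve-fitted.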
MCF10A rerep – A quantitative high throughput screen for small molecules that induce DNA re-replication in MCF 10a normal breast cells. MCF 10A DNA re-replication, Hoechst nuclear intensity, 48 h. Potency, µM (series often up to 46.1 µM), without a hit: at the highest dose activity, positive = re-replication, hits mostly activators. actives 2.9% (n = 350,000); further: % of control where 0% means no effect; nearly all actives have a fitted effect of over 50% in size
HT1080-NT tox – qHTS for induction of synthetic lethality in tumor cells producing 2HG: qHTS for the HT-1080-NT fibrosarcoma cell line. HT-1080-NT fibrosarcoma viability, CellTiter-Glo ATP luminescence, 48 h. Potency, µM (top dose mostly 46.1 µM), without a hit: top-dose activity, negative = less viability, actives largely listed as cytotoxic. actives 1.6% (n = 360,000);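 further: NT is the 2HG producing partner of a matched IDH1 knockdown line; 0% = DMSO-treated cells and -100% = media-only wells without cells; nearly all actives have a fitted effect of over 55% in size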
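Read-out is CellTiter-Glo luminescence after 10 minutes at room temperature, following 48 hours' compound treatment of HT-1080-NT cells (750 cells/well, RPMI, 5% FBS, 37 degrees C).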
SW480 rerep – A quantitative high throughput screen for small molecules that induce DNA re-replication in SW480 colon adenocarcinoma cells; SW480 DNA re-replication, Hoechst DNA content imaging, 48 h; actives 1.8% (n = 340,000); Potency, µM (series often up to 46.1 µM), for inactives: top-dose re-replication activation, actives largely listed as activators; AID 624297, 2012; further: % of control where 0% means no effect; nearly all actives have a fitted effect of over 55% in size
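Readout is total intensity of Hoechst-stained nuclei, excited at 405 nm and collected at 500-530 nm. Compound treatment lasted 48 hr at 37 C in 5% CO2 before staining.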
HT1080 IDH1KD tx – qHTS for induction of synthetic lethality in tumor cells producing 2HG: qHTS for the HT-1080-IDH1KD cell line; HT-1080 IDH1 knockdown viability, ATP luminescence, 48 h; Potency, µM (top dose mostly 46.1 µM), inactives show at the top dose activity, negative = toxicity, usual class: cytotoxic; actives 2% (n = 360,000); AID 686971, 2013;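 further: 0% = DMSO wells and -100% = cell-free medium wells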
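Knockdown cells (IDH1KD HT-1080) received compounds 2 h after plating at 750 cells/well and were kept 48 h at 37 °C in 5% FBS RPMI. A CellTiter-Glo luminescence read gave % activity for curve fitting.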
KB-V1 MDR tox – qHTS assay for MDR1-selective chemotherapeutics: Primary screen using the drug-selected MDR subline cells KB-V1; KB-V1 MDR cells viability, CellTiter-Glo, 72 h; Potency, µM (doses to about 46.1 µM), usual class: cytotoxic; actives 3.4% (n = 400,000); further: on the % scale 0 is the no-effect control and ±100 the full control effect; nearly all actives have a fitted effect of over 60% in size
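qHTS viability screen in drug-selected KB-V1 MDR cells: 72 h compound treatment at 37 degrees C, ATP luminescence end point.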
* marks the source's active call; other numbers are inactive results; i = inactive; ? = inconclusive; . = no result shown; [ ] = remark or other dose. Only some compounds are listed: those with a hit (about 8% of all), similar ones and a draw of the others. The call rests on the fitted dose curve; in most records, active means well fitted curve in the direction sought with a large enough effect; inconclusive means small, poorly fitted or top-dose-only effect, or another doubt; inactive means no such curve, though single readings can be large; an effect the other way counts as inactive or inconclusive. Potency means the concentration at half of the fitted maximal effect.

SMILES	KB-3-1 cytotox	MCF10A rerep	HT1080-NT tox	SW480 rerep	HT1080 IDH1KD tx	KB-V1 MDR tox
Cc1cc(C)cc(-n2ccnc2SCC(=O)Nc2ccccc2F)c1	i	.	.	.	.	i
CC(=O)Nc1ccc(Oc2ccccc2)cc1	i	3%	0%	-15%	-3%	i
O=c1[nH]c2ccccc2n1CCCSCCCn1c(=O)[nH]c2ccccc21	21µM*	0%	-23%	3%	-16%	18µM*
COCCN1C=C(C(=O)OC)C(c2cc(Br)c(OC)c(OC)c2)C(C(=O)OC)=C1	i	?	-16%	16%	-29%	i
Cc1cc(=O)n2nc(N3CCCC(C(=O)NCc4ccc(F)cc4)C3)sc2n1 (configuration not stated)	i	-1%	6%	-3%	9%	i
O=C(CN1C(=O)C(=O)N(Cc2ccccc2)C1=O)Nc1cc(Cl)cc(Cl)c1	23µM*	?	23µM*	18µM*	?	?
O=C(NCc1ccco1)c1ccc2c(=O)n(Cc3ccco3)c(SCC(=O)N3CCCC3)nc2c1	i	5%	-11%	14%	-7%	i
CCCCCOc1ccc(NC(=O)C(=O)NCC2CCCN2CC)cc1 (configuration not stated)	i	15µM*	-13%	6%	0%	i
Nc1ccccc1-c1nc2ccccc2s1	i	16µM*	-17%	?	-14%	i
CCOC(=O)C[C@H]1c2ccccc2S(=O)(=O)N1c1ccccc1	i	-22%	-1%	-2%	-4%	i
Cc1c(-c2cccc(Cl)c2)nc2ccccc2c1C(=O)OC/C(O)=C(\C#N)c1nc2ccccc2[nH]1	?	5.2µM*	1%	?	2%	i
CC1CCCC(C)N1C(=C(Cl)Cl)C(=C1SCCS1)[N+](=O)[O-] (configuration not stated)	26µM*	-10%	-25%	-3%	-29%	?
Cc1ccc(SCc2ccc(C(=O)NCc3ccncc3)cc2)cc1	i	-8%	-14%	8%	-15%	18µM*
CN(C)CCCN1c2ccccc2Sc2ccccc21	i	27%	?	?	?	?
CCOC(=O)Cc1csc(NC(=O)CSc2nnc(-c3ccc(NS(=O)(=O)CC)cc3)o2)n1	i	19%	0%	4%	8%	i
CC(=O)N=c1c(C#N)cc2c(=O)n3cccc(C)c3nc2n1CCCOC(C)C	i	?	?	21µM*	19%	i
CC(C)NC(=O)C1(C)Cc2c(-c3cccc(C(F)(F)F)c3)ccnc2O1 (configuration not stated)	i	.	8%	.	0%	i
CC1(C)Cc2c(C#N)c(NCCO)nc(-c3ccco3)c2CO1	i	23µM*	8%	18µM*	1%	?
CCC1C(=O)N(c2nc(C)cc(C)n2)N=C1C (configuration not stated)	i	?	5%	-7%	8%	?
COc1ccc(NC(=O)c2cccc(S(=O)(=O)N3CCOCC3)c2)cc1	i	11%	-7%	-19%	-8%	?
O=C(NCc1ccncc1)c1ccc(Cn2cc(C(F)(F)F)ccc2=O)cc1	i	2%	-1%	0%	0%	i
CC1=NN(c2nc(C)cc(C)n2)C(=O)C1CCC(C)C (configuration not stated)	i	-2%	7.9µM*	?	10µM*	i
COc1ccc(NC(=O)c2cc(C3CCCCN3C(=O)C3CCCCC3)on2)c(C)c1 (configuration not stated)	i	.	1%	.	3%	i
Clc1nc2c(-c3ccccc3)nnn2c2ccccc12	?	3.7µM*	-17%	?	-26%	i
O=C(O)c1cccnc1Nc1ccc(Cl)cc1	7.3µM*	10%	-20%	?	-24%	12µM*
SMILES	KB-3-1 cytotox	MCF10A rerep	HT1080-NT tox	SW480 rerep	HT1080 IDH1KD tx	KB-V1 MDR tox
CC1(C(=O)NS(=O)(=O)C2CC2)CCN(C(=O)CSc2ccccc2)C1 (configuration not stated)	i	.	1%	.	16%	i
O=C(CCS(=O)(=O)c1ccccc1)Nc1nc(-c2ccc(F)cc2)cs1	i	26%	?	?	21µM*	i
COc1ccc(/C=C/C(=O)N(C)C2CCS(=O)(=O)C2)cc1 (configuration not stated)	i	-1%	15%	?	12%	i
N=c1c(C(=O)NCc2ccccc2)cc2c(=O)n3ccccc3nc2n1Cc1ccco1	i	13µM*	-21%	16µM*	-11%	i
O=C1C=C(N2CCCCC2)c2ccccc2C1=O	12µM*	?	6.5µM*	3.3µM*	5.8µM*	10µM*
Cc1ccn2c(=O)c(C(=O)NCCCN3CCCC3=O)c(O)nc2c1	i	1%	9%	?	8%	i
CN(C)CCNc1nc(-c2ccccc2)c2c(c1C#N)CC(C)(C)OC2	i	5%	-2%	2%	0%	i
Cn1c(-c2ccc3ccccc3n2)[n+](C)c2ccccc21	9.2µM*	9%	?	-20%	?	?
C=C1c2cc(OC)ccc2NC(=O)N1CC	i	12%	0%	0%	-2%	7.3µM*
c1ccc(-c2nnnn2-c2ccccc2)cc1	i	4%	5%	?	0%	i
COc1cc(/C=N/n2nnnc2Nc2ccccc2)cc(OC)c1OC	i	0%	0%	-110%	0%	2.6µM*
Cc1nn(-c2ccccc2)c(N)c1N=Nc1ccc(Cl)cc1	i	?	?	?	?	?
O=C(CCS(=O)(=O)c1ccccc1)Nc1nc2ccc(F)cc2s1	?	?	-15%	?	-10%	i
CCOC(=O)c1c(NC(=O)CCS(=O)(=O)c2ccccc2)sc2c1CC(C)(C)NC2(C)C	i	18µM*	3%	?	22%	?
